MITF act: activators of MITF-driven TRPM1 promoter reporter, primary screen, cell-based, SK-MEL-5, luciferase, single point; SK-MEL-5 TRPM1-promoter luciferase, 24 h; % of positive control, neutral wells = 0; activation, % at 12.5 µM; 300,000 compounds, 0.75% hits; AID 588334, 2011;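 active means mean activation of at least 80% with every replicate also reaching 80%; inconclusive means mean reaches 80% but some replicate falls short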
Wnt bcat act: Wnt/beta-catenin pathway activators, primary screen, cell-based, plate reader, single point | Wnt/beta-catenin reporter cell assay, activator | activation, % at 9.35 µM | 300,000 compounds, 1.2% hits | AID 743398, 2014; in the data active means activation above about 30%, passing the limit was not always enough; inconclusive means no clear call, values can overlap the other calls
FXN GAA850 act: FXN promoter activators, primary screen, cell-based, luciferase luminescence, HEK293 lucGAA850. HEK293 lucGAA850 FXN promoter luciferase reporter, 24 h; percent of 10 µM SAHA response. activation, % at 6 µM. 360,000 compounds, 0.56% hits;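 active means activation above the average of all compounds screened plus 3 SD, cutoff fixed separately per campaign, cut at about 7.5% in these data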
C2C12 statin: suppressors of statin myotoxicity in C2C12 myotubes, primary screen, cell-based, single point, plate reader; rescue of ATP level, % at 7.49 µM; C2C12 myotubes + simvastatin, ATP luminescence, 48 h; scaled: DMSO 0, geranylgeraniol control 100; 330,000 compounds, 0.78% hits;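 active means mean ATP rescue above about 67%, or every replicate alone reaching that limit, limit read from the data, passing the limit was not always enough; inconclusive means no clear call, values can overlap the other calls; inactive means mean under the limit and some replicate under it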;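 further: myotubes were challenged with 10 µM simvastatin during compound exposure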
esBAF inh: Bmi1 luciferase reporter increase in mESCs, primary screen, esBAF inhibitor project, mouse ES cells, Bmi1 luciferase knock-in, single point | reporter increase, % at 12.5 µM | 350,000 compounds, 2% hits | AID 602393, 2012 | 24 h; 100% = twice the neutral-well signal; in the data active means activation above about 40%; inconclusive means no clear call, values can overlap the other calls;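 further: a rise in the Bmi1 reporter signal indicates esBAF inhibition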
Numbers stand for hits; n = inactive; u = inconclusive; x = no result shown. Only some compounds are listed: those with a hit (about 3.3% of all), similar ones and a draw of the others.

SMILES	MITF act	Wnt bcat act	FXN GAA850 act	C2C12 statin	esBAF inh
COCCn1c(COc2ccc(C)cc2)nc2ccccc21	n	n	n	n	64
FC(F)Oc1ccc(N=C2SCC3CCCCN23)cc1 (stereo not given)	94	n	n	n	75
CCCC(=O)Nc1ccc2oc(-c3cncc(Br)c3)nc2c1	97	n	n	n	n
C[C@@H]1CN([C@@H](C)CO)C(=O)Cc2cc(NS(=O)(=O)c3cn(C)cn3)ccc2O[C@H]1CN(C)Cc1ccc(Cl)c(Cl)c1	x	x	x	n	n
CC1CC(C)CN(CCCNC(=O)c2ccc3nc(N4CCOCC4)sc3c2)C1 (stereo not given)	x	n	n	n	n
Cc1noc(C)c1NC(=O)N(C)C[C@H]1OCCCC[C@@H](C)Oc2ccc(N(C)C)cc2C(=O)N([C@@H](C)CO)C[C@H]1C	x	x	x	n	n
COc1c(OC(C)=O)ccc(/C=C/c2ccc3cccc(OC)c3n2)c1[N+](=O)[O-]	n	32.1	n	x	x
COc1ccc(NC(=O)c2oc3ccccc3c2NC(=O)C2CC2)cc1OC	n	n	n	n	n
Cc1c(N2C(=O)CSC2c2ccccc2)c(=O)n(-c2ccccc2)n1C (stereo not given)	x	n	n	x	x
COc1cc2ccccc2cc1C(=O)Nc1ccc(Cc2ccncc2)cc1	n	x	n	n	n
Cc1cc(S(=O)(=O)Nc2nc(CN3CCOCC3)nc3sc4c(c23)CCC4)cc(C)c1C	n	n	n	n	n
CCCCOc1ccc(-c2cn3ccccc3n2)cc1[N+](=O)[O-]	n	x	n	x	x
O=C(OCc1ccccc1)c1ccc2c(c1)-c1ccccc1C2=O	113	41	n	x	x
Cc1ccccc1Nc1nc(N)nc(CSc2ccc(F)cc2)n1	89	n	n	n	u
O=C(Nc1ccc(F)cc1)Nc1ccc2c(c1)OCO2	104	n	n	n	66
Cc1ccc(S(=O)(=O)Nc2cccc3c2O[C@@H](CN(C)S(=O)(=O)c2ccc(F)cc2)[C@H](C)CN([C@@H](C)CO)C3=O)cc1	x	x	x	n	n
N#Cc1c(N)nc(N)nc1Nc1ccc(Br)cc1	n	n	n	x	x
O=C(Nc1ccc(Oc2cccnc2)cc1)c1ccccc1Cl	n	n	n	x	x
COc1ccccc1NC(=O)c1ccc2nsnc2c1	91	n	n	n	n
CCN1CCN(c2ncnc3c2cnn3-c2ccc(Cl)cc2)CC1	n	n	n	n	n
C[C@H]1CCCCO[C@@H](CN(C)Cc2ccncc2)[C@@H](C)CN([C@@H](C)CO)C(=O)c2cc(NC(=O)Nc3ccc4c(c3)OCO4)ccc2O1	x	x	x	x	80
O=C(c1ccccn1)N1CC[C@@H]2[C@@H](CO)Nc3ccc(-c4ccc(F)cc4)cc3[C@@H]21	x	x	x	n	n
CC(C)C#Cc1cnc2c(c1)C(=O)N([C@@H](C)CO)C[C@H](C)[C@H](CN(C)C(=O)Nc1ccc(F)cc1)O2	x	x	x	n	n
CCn1nc(C(=O)NNC(=O)c2ccccc2)c2ccccc2c1=O	n	n	n	n	46
Cc1ccc(S(=O)(=O)N(C)C[C@H]2Oc3ccc(NC(=O)Cc4ccccc4)cc3CC(=O)N([C@@H](C)CO)C[C@@H]2C)cc1	x	x	x	85	n
SMILES	MITF act	Wnt bcat act	FXN GAA850 act	C2C12 statin	esBAF inh
COc1cccc(OC)c1C(=O)Nc1cccc(-c2ccc(N3CCOCC3)nn2)c1	83	n	n	n	n
COc1ccc(NC(=O)N2CC[C@@H]3[C@@H](CO)N(C)c4ccc(-c5ccccc5F)cc4[C@@H]32)cc1	x	x	x	n	n
COc1ccccc1OCC(=O)Nc1sc2c(c1C(N)=O)CCC2	88.8	n	n	n	76.8
O=C(Nc1ccc(OC(F)F)c(Cl)c1)c1cccc(OC(F)F)c1	88	x	n	n	n
c1ccc(C2Nc3ccccc3-c3nc4ccccc4n32)nc1 (stereo not given)	n	37	n	x	x
O=C(CN1C(=O)CCC1=O)Nc1nc2c(F)cc(F)cc2s1	n	n	n	n	n
COc1ccc(-c2cc3cc(OC)c(OC)cc3cn2)cc1	n	u	n	n	68
C[C@@H]1CN([C@H](C)CO)C(=O)c2cc(-c3ccc(F)cc3)cnc2O[C@H]1CN(C)C(=O)NC1CCCC1	x	x	x	n	n
O=c1c2ccccc2oc2c1oc1ccccc12	103	n	n	n	54
COc1ccc(C2=NN(C(C#N)c3ccc(OC)c(OC)c3)C(c3ccccc3)C2)cc1 (stereo not given)	n	61	n	n	51
Cc1cc(C(=O)CN2C(=O)c3ccccc3S2(=O)=O)c(C)n1-c1ccccc1	n	n	n	n	n
O=C1CCC(=O)N1c1ccc(CSc2nc3ccccc3[nH]2)cc1	x	x	n	n	42
Cc1ccc(NC(=O)Nc2ccc(F)cc2)nc1	82	x	n	x	x
C[C@H]1CN([C@@H](C)CO)C(=O)c2cc(-c3cccc(F)c3)cnc2O[C@H]1CN(C)C(=O)C1CC1	x	x	x	n	x
COc1cccc(-c2cnc3c(c2)C(=O)N([C@@H](C)CO)C[C@@H](C)[C@@H](CN(C)CC2CC2)O3)c1	x	x	x	n	x
COCCOCCn1c(CCCO)nc2ccccc21	n	n	n	82	n
CO[C@H]1CC[C@H]2CCOc3ccc(C#N)cc3C(=O)N(C)C[C@H](OC)[C@@H](C)C(=O)N(C)C[C@H]1O2	x	x	x	n	n
O=C(NCc1ccco1)C(c1ccccc1)N(C(=O)Cc1cccs1)c1ccccc1F (stereo not given)	n	n	n	98	n
CC(C(=O)Nc1ccc(F)c(F)c1)N1CCN(C)CC1 (stereo not given)	n	n	n	n	n
CCOc1ccc(C(=O)Nc2nc(C)cc(C)n2)cc1[N+](=O)[O-]	n	n	n	93	n
CN(C)CC(O)c1ccc(C=Cc2ccc(Cl)cc2)cc1 (stereo not given)	n	u	n	n	49
COc1ccc(C=NNC(=S)Nc2ccc(F)cc2)cc1OC	n	n	n	n	n
CCc1ccc(C(=O)COC(=O)c2cccs2)cc1	u	61.7	n	n	n
C[C@H](CO)N1C[C@H](C)[C@H](CN(C)S(C)(=O)=O)OCCCC[C@H](C)Oc2ccc(N(C)C)cc2C1=O	x	x	x	n	n
Cc1cccc(-n2ncc3c(N4CCC5(CC4)OCCO5)ncnc32)c1	n	n	n	n	54
SMILES	MITF act	Wnt bcat act	FXN GAA850 act	C2C12 statin	esBAF inh
O=c1[nH]c2ccc(NCc3ccc(OCc4ccccc4Cl)cc3)cc2[nH]1	82.6	n	n	n	n
O=c1[nH][nH]c(=O)c2c(NS(=O)(=O)c3ccccc3)cccc12	n	n	n	n	46
CC(C)CC#Cc1cnc2c(c1)C(=O)N([C@@H](C)CO)C[C@H](C)[C@H](CN(C)Cc1ccc(C(=O)O)cc1)O2	x	x	x	n	n
Fc1ccc(-c2nc3ccccc3[nH]2)cc1	n	58	n	n	70
O=C(Nc1ccc(Cl)cc1)Nc1ccc(Br)cn1	94	n	n	n	u
COc1cccc(CNC(=O)C[C@@H]2CC[C@@H](NC(C)=O)[C@@H](CO)O2)c1	x	x	x	n	n
COc1ccc(C(=O)c2c3ccc(OC)cc3[n+]([O-])n2Cc2ccc(C(N)=O)cc2)cc1	n	n	n	n	60.9
c1ccc(COc2ccc(Nc3ncnc4nc[nH]c34)cc2)cc1	82	n	n	x	n
Cn1nc(C(F)(F)F)cc1-c1ccc(S(N)(=O)=O)s1	n	n	n	n	52
O=C(Nc1ccc(CN2CCOCC2)cc1)c1cccc(F)c1	88.1	x	n	n	n
O=C(N[C@@H]1CC[C@H](CCn2cc(C3CCCCC3)nn2)O[C@@H]1CO)c1cccnc1	x	x	x	n	n
O=C(CSc1ncnc2c1oc1ccccc12)c1cccs1	u	x	n	n	57
CC(=O)N1[C@H](C(=O)NC2Cc3ccccc3C2)[C@@H](CO)[C@@H]2Cn3c(ccc(-c4ccncc4)c3=O)[C@@H]21	x	x	x	n	n
Cc1csc(NC(=O)c2ccc(OCC3CCCO3)cc2)n1 (stereo not given)	n	n	n	n	n

Screening data from PubChem BioAssay.
